Tau fibril FP: inhibitors of human tau fibril formation | P10636 | K18 P301L tau heparin fibrillization, Alexa594 FP, 6 h | Potency, µM (top dose mostly 57.7 µM), inactives show at the top dose activity, negative = inhibition, actives largely listed as inhibitors | 0.39% of 280,000 active | AID 1468; note: potency is the fitted concentration of half-maximal effect; nearly all actives have a fitted effect of over 55% in size
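Compound effects on tau fibrillization are measured by Alexa 594 fluorescence polarization (ex 555, em 632 nm). K18 P301L tau is used at 15 uM with 0.24 uM labeled tracer, and 20 uM heparin induces aggregation over 6 hr at 37 C.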
PNC inhibitor: inhibitors of perinucleolar compartment assembly | PC3M PTB-GFP, PNC prevalence imaging, 16 h; stronger effect = lower value | activity change (PNC), negative = inhibition, % at 10 µM | 3.1% of 140,000 active;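 active = readout at or below -70, meaning at least 70% loss of cells showing the perinucleolar compartment, a nuclear body marking cancer cells; inconclusive = readout between -30 and a set limit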;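 note: plate controls were DMSO wells for no effect and camptothecin positive control wells for full effect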
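PC3M cells stably expressing PTB-GFP, 750–1000 cells/well, treated 16 h at 37 °C with compound (23 nl of library stock), in duplicate. After paraformaldehyde fixation and Hoechst stain, imaged at 20x; PNC prevalence scored by image analysis.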
Tau ThT inhib: inhibitors of human tau fibril formation, thioflavin T binding. P10636. recombinant tau K18 P301L, heparin-induced fibrillization, ThT fluorescence. Potency, µM (top dose mostly 57.4 µM), for the others: top-dose activity, negative = inhibition, actives largely listed as inhibitors. 2.1% of 270,000 active; note: potency is the fitted concentration of half-maximal effect; nearly all actives have a fitted effect of over 55% in size
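Aggregation was driven by heparin (20 uM final) acting on recombinant tau […] bearing P301L in 100 mM sodium acetate pH 7; fibrils were detected with Thioflavin T.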
TRb SRC2 PPI: disrupts binding of human TR beta to SRC2. P10828. Potency, µM (doses to about 106 µM), without a hit: at the highest dose activity change, negative = inhibition, usual class: inhibitors. 0.065% of 280,000 active. TRbeta-SRC2 peptide binding, fluorescence polarization; receptor liganded with 1 µM T3;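 note: potency is the fitted concentration of half-maximal effect; plate controls were bound peptide for no effect and peptide without receptor for full effect; nearly all actives have a fitted effect of over 50% in size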
Target sequence (P10828 whole entry, looked up): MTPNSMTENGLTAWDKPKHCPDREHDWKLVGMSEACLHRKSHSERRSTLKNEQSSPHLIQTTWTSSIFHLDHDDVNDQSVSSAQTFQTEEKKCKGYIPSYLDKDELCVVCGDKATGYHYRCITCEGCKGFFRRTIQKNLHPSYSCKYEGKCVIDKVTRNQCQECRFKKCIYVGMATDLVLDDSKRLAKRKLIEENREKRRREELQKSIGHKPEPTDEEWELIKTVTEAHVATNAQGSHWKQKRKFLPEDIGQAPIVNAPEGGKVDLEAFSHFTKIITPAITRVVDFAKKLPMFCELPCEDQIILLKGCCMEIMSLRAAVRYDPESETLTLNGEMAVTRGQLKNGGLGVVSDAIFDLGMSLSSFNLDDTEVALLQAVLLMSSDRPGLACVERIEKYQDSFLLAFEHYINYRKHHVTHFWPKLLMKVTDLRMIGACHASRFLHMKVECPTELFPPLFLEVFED
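Read-out is fluorescence polarization (555 nm excitation, 632 nm emission) of a Texas Red SRC2 coactivator peptide; loss of signal reflects blocked binding to human TRb ligand-binding domain in the presence of 1 uM T3.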
TR SRC2 fluor cs: Texas Red fluorescence interference in TRb-SRC2 counter-screen; TRb/SRC2 Texas Red total fluorescence interference; 0.29% of 280,000 active; AID 1479; Potency, µM (titrated, usually from 106 µM), for inactives: top-dose fluorescence change, negative = quenching; active = well fitted curve in either direction with a large enough effect; inconclusive = small, poorly fitted or top-dose-only effect; note: potency is the fitted concentration of half-maximal effect
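Human TRβ ligand-binding domain (0.6 uM) and Texas Red SRC2 peptide (20 nM) in Tris buffer with 1 uM T3 and 5% DMSO were incubated with pinned compound for 5 hr at ambient temperature. Total fluorescence was computed as S + 2P (555/632 nm).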
Tau fluor counter: counter-screen for tau fibril formation inhibitors. Potency, µM (top dose mostly 57.7 µM), for the others: top-dose activity change, negative = decrease. tau K18 P301L (four-repeat tau fragment) Alexa594 fluorescence, heparin fibrillization. 0.93% of 280,000 active. AID 1463; note: potency is the fitted concentration of half-maximal effect; nearly all actives have a fitted effect of over 55% in size
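Human K18 P301L tau (15 uM unlabeled plus 0.24 uM Alexa 594-labeled, final) in 100 mM sodium acetate pH 7 was mixed with compound and 20 uM heparin and incubated 6 hr at 37 C.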
The depositor's hits bear a star; [ ] = another dose, or the depositor's remark. The list is not random: actives were taken first. Their share in the collection is about 4.6%. Unless noted, calls come from the whole dose curve; as a rule, active = well fitted curve in the direction sought with a large enough effect; inconclusive = small, poorly fitted or top-dose-only effect, or another doubt; inactive = no such curve, though single readings can be large; an effect the other way counts as inactive or inconclusive. Unless noted, % is set by controls: 0 for no effect and ±100 for the full control effect.

For Cc1ccc(Sc2ncnc(N)c2[N+](=O)[O-])cc1 the results were Tau fibril FP 7%, PNC inhibitor -19, Tau ThT inhib -17%, TRb SRC2 PPI 2%, TR SRC2 fluor cs -39% and Tau fluor counter -13%.
For CCC1(C)Cc2c(sc3nc(SCC(=O)O)[nH]c(=O)c23)CO1 (stereo not given) the results were Tau fibril FP 5%, PNC inhibitor -102*, Tau ThT inhib -7%, TRb SRC2 PPI -5%, TR SRC2 fluor cs -2% and Tau fluor counter 0%.
Screening CC(C)C[C@H](NC(=O)c1[nH]cnc1C(=O)Nc1ccccc1)C(=O)OC(C)(C)C returned Tau fibril FP 22µM*, Tau ThT inhib 9%, TRb SRC2 PPI 1%, TR SRC2 fluor cs -1% and Tau fluor counter inconclusive.
Screening NC(=O)CC(NC(=O)c1ccccc1)c1ccc(N2CCC(Br)CC2)c([N+](=O)[O-])c1 (stereo not given) returned Tau fibril FP -1%, Tau ThT inhib inconclusive, TRb SRC2 PPI 13%, TR SRC2 fluor cs -1% and Tau fluor counter -19%.
CC(C)C(C(=O)O)N1C(=O)/C(=C/c2ccc(Br)cc2)SC1=S (stereo not given) was read as TRb SRC2 PPI -1% and TR SRC2 fluor cs 0%.
`CCOC(=O)c1sc(NC(=O)c2cccnc2)nc1C` gave Tau fibril FP -6%, PNC inhibitor -16, Tau ThT inhib -9%, TRb SRC2 PPI 3%, TR SRC2 fluor cs 2% and Tau fluor counter -2%.
For COc1ccccc1NC(=O)Cn1c(SCC(=O)N(C)c2ccccc2)nc2ccccc21 the results were Tau fibril FP 5%, Tau ThT inhib -11%, TRb SRC2 PPI -4%, TR SRC2 fluor cs -2% and Tau fluor counter -9%.
For CCOc1cc(C2C(C(=O)OC)=C(C)NC3=C2C(=O)c2ccccc23)cc(Cl)c1O (stereo not given) the results were Tau fibril FP inconclusive, Tau ThT inhib inconclusive, TRb SRC2 PPI 5%, TR SRC2 fluor cs -6% and Tau fluor counter 7.9µM*[quencher].
`CCc1ccc2[nH]c(=O)c(CN(CCN(CC)CC)C(=O)NC3CCCCC3)cc2c1` gave Tau fibril FP 5%, PNC inhibitor 8, Tau ThT inhib 0%, TRb SRC2 PPI -6%, TR SRC2 fluor cs 0% and Tau fluor counter 8%.
Screening Cc1ccc(C)c(NC(=O)CN(C)C(=O)[C@@H](NC(=O)c2ccc(C(C)(C)C)cc2)C(C)C)c1 returned Tau fibril FP 8%, PNC inhibitor -98*, Tau ThT inhib inconclusive, TRb SRC2 PPI 1%, TR SRC2 fluor cs -1% and Tau fluor counter -15%.
For Cc1cccc(C)c1NS(=O)(=O)c1ccc2c(c1)[C@H]1C=CC[C@H]1[C@@H](c1ccc(Cl)cc1)N2 the results were Tau fibril FP -2%, Tau ThT inhib inconclusive, TRb SRC2 PPI 11%, TR SRC2 fluor cs 0% and Tau fluor counter inconclusive.
For CCCOC(=O)c1ccc(Oc2cn[nH]c2-c2ccc(OCC)cc2O)cc1 the results were Tau fibril FP inconclusive, PNC inhibitor -117*, Tau ThT inhib -8%, TRb SRC2 PPI 6%, TR SRC2 fluor cs -2% and Tau fluor counter 8.9µM*[quencher].
For Cc1ccc2c(c1)c1cccc3c1n2CCN3CCC(N)=O the results were Tau fibril FP inconclusive, PNC inhibitor -107*, Tau ThT inhib 11µM*, TRb SRC2 PPI 8%, TR SRC2 fluor cs -1% and Tau fluor counter inconclusive.
Screening CC(=O)NC1=NN(C(C)=O)C(c2cccs2)S1 (stereo not given) returned Tau fibril FP 3%, PNC inhibitor -100*, Tau ThT inhib 0%, TRb SRC2 PPI 7%, TR SRC2 fluor cs -2% and Tau fluor counter 4%.
For Cc1ccc(NC(=O)CN2C(=O)N/C(=C/c3ccc(C)o3)C2=O)cc1 the results were Tau fibril FP inconclusive, PNC inhibitor inconclusive, Tau ThT inhib inconclusive, TRb SRC2 PPI -12%, TR SRC2 fluor cs 2% and Tau fluor counter -13%.
